# Spn MK inh: S. pneumoniae MK inhibitors, primary screen, biochemical, PK/LDH-coupled NADH absorbance. mevalonate kinase [Streptococcus pneumoniae D39]. purified MK, PK/LDH-coupled NADH absorbance 340 nm. inhibition, % at 10 µM. 65,000 tested, 0.48% active. AID 555, 2006;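 active = ranked among the strongest by inhibition in the single 10 µM screen, a fixed top-ranked set picked for dose follow-up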
# NADH enzymes: inhibitors of PK/LDH coupling enzymes, profiling panel, artefact control, biochemical, MLSMR library | IC50, µM (titrated, usually from 10 µM), without a hit: top-dose inhibition | coupled PK/LDH NADH assays, four targets | 65,000 tested, 0.02% active;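 active = single-dose screening hits from any of four coupled enzyme assays that gave an IC50 when retested across doses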;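 also: the DPM-DC format reads NADH fluorescence rather than 340 nm absorbance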
# Spn PMK inh: S. pneumoniae PMK inhibitors, primary screen, biochemical, mevalonate pathway, pilot trial included; purified PMK, PK/LDH-coupled NADH absorbance 340 nm; inhibition, % at 10 µM; 65,000 tested, 0.49% active;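 active = top-ranked compounds by inhibition in the single 10 µM screen, taking a fixed number of the strongest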;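 also: 0% = full reaction with DMSO carrier and 100% = background rate without enzyme reaction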
# Autofluor 339: intrinsic fluorescence of library compounds, ex339/em460 – biochemical, MLSMR library, data from DPM-DC assay, artefact control, profiling panel | compound autofluorescence, ex339/em460 nm, NADH buffer; active compounds read high; 1 = no-compound wells, NADH background | fluorescence fold increase at 10 µM | 65,000 tested, 5.5% active;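 active = at 10 µM, mean starting fluorescence two-fold or more over control wells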;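 also: signal is the first read of a kinetic run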
# Spn DPM-DC inh: S. pneumoniae DPM-DC inhibitors, primary screen, biochemical, PK/LDH-coupled NADH fluorescence; diphosphomevalonate decarboxylase (Streptococcus pneumoniae D39); purified DPM-DC; calls only at 10 µM; 65,000 tested, 0.49% active;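 active = the 320 compounds with the highest percent inhibition in the single-dose primary screen, excluding strongly autofluorescent ones, cut at about 32% in these data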;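 also: kinetic rate of NADH fluorescence loss reporting ADP formed by the decarboxylase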
# A340 absorber: compound light absorbance at 340 nm, profiling panel, artefact control, biochemical, MLSMR library, data from PS, PMK, MK assays | compound absorbance at 340 nm, fold over control | fold change at 10 µM | 65,000 tested, under 10 active | AID 708, 2007;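 active = at 10 µM dose, initial 340 nm absorbance at least 2 fold that of control wells; inactive = change under 2 fold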;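 also: initial absorbance extrapolated from kinetic A340 decline of NADH oxidation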
# Starred values were filed as active, the others as inactive; i = inactive; . = no result shown; + = active, no number. This is a sample that favours compounds with a hit; in the whole collection about 6.8% have one here.
SMILES,Spn MK inh,NADH enzymes,Spn PMK inh,Autofluor 339,Spn DPM-DC inh,A340 absorber
O=C(CSc1ccc2nnc(-c3ccc(F)cc3)n2n1)N1CCCCC1,0,3%,9,1.8,i,1
CC(C)(C)NC(=O)CSc1ncnc2c1nnn2Cc1ccccc1Cl,0,13%,40*,1.1,i,1
COc1ccc(C(=O)N2CCN(Cc3cc(OC)c(O)c(OC)c3)CC2)cc1OC,9,4%,4,1.1,i,1
O=C(c1cnn2c(C(F)(F)F)cc(-c3ccc4c(c3)OCO4)nc12)N1CCCCC1,5,2%,1,1.4,i,1
CC1=C(C(=O)OCC(C)C)C(c2cc3c(cc2Br)OCO3)NC(=O)N1C (centres undefined),9,3%,12,1,i,0.99
CC(C)OP(C)(=O)CN1CCN(CP(C)(=O)OC(C)C)CC1 (centres undefined),9,3%,1,1.1,i,1.1
O=C(OCC#CCSc1nnc(-c2cccc3ccccc23)o1)c1cccs1,8,4%,3,2.2*,i,1.1
Cc1ccc2nc(SCC(=O)N3CCCC3)[nH]c2c1,6,8%,17,1,i,0.99
c1ccc2nc(-c3nc4ccccc4[nH]3)ccc2c1,2,3%,0,2.3*,.,1
Cc1ccccc1NC(=O)C1CCC(C)(C(=O)O)C1(C)C (centres undefined),0,2%,0,1,i,0.97
COc1cccc2c(=O)c(C(=O)NCc3cccs3)c[nH]c12,4,9%,14,3.7*,.,1.1
O=C(NC1(C(F)(F)F)NC(=O)N(C2CCCCC2)C1=O)c1cccs1 (centres undefined),0,1%,3,1.1,i,1.1
Cc1cc(-c2ccccc2)nc2cc(C(N)=O)nn12,13,8%,3,2*,+,1
CCOC(=O)c1sc(C)c2c1NC(C)(c1cccs1)NC2=O (centres undefined),8,4%,12,3*,.,1
Cc1ccc(OCCNC(=O)c2ccccc2N)cc1,4,2%,0,2.1*,.,1
CC(O)C(=O)NCCOCCOCCNC(=O)C(C)O (centres undefined),0,7%,21,1.1,i,0.98
CCOC(=O)c1c(C)nc2c(C#N)cnn2c1C,11,13%,2,2.4*,i,1
CCNc1nc(NCc2ccccc2)nc(Oc2ccc(=O)[nH]n2)n1,7,4%,4,2.6*,i,1
Cc1csc2ncc(C(=O)NCc3ccccn3)c(=O)n12,6,8%,10,2.1*,.,1.2
Cn1c(=O)oc2cc(S(=O)(=O)N3CCCC(C(=O)NCc4cccs4)C3)ccc21 (centres undefined),11,8%,11,1.1,i,1.1
O=C(NCC1COc2ccccc2O1)c1c[nH]c2ccc(S(=O)(=O)N3CCOCC3)cc2c1=O (centres undefined),2,2%,2,2.8*,i,1.1
Cc1nn(C)c(C)c1NC(=O)CSc1nc(-c2ccccc2F)nc2c1cnn2-c1ccccc1,0,10%,18,2.1*,i,1
CCC(Oc1ccc2c(c1)C(=O)CC(C)(C)O2)C(=O)NCCN1CCCCCC1 (centres undefined),23,17%,10,5*,.,1.1
COCCn1c(=NC(=O)CSCC(=O)NC2CCCCC2)sc2cc(OC)ccc21,4,6%,13,2*,i,1.1
CCOC(=O)C1=C(C)NC2=C(C(=O)CC(C)(C)C2)C1c1cccc(C)n1 (centres undefined),8,9%,9,4.9*,.,1.1
SMILES,Spn MK inh,NADH enzymes,Spn PMK inh,Autofluor 339,Spn DPM-DC inh,A340 absorber
N#Cc1nc(-c2ccco2)oc1NCc1cccnc1,16,19%,20,2.1*,i,1
CCCOC(=O)CCc1n[nH]c(=O)[nH]c1=O,5,2%,2,1.1,i,0.98
CCN(c1ccccc1)S(=O)(=O)c1ccc2[nH]cc(C(=O)N3CCOCC3)c(=O)c2c1,0,11%,22,2.1*,.,1.1
O=C1c2ccccc2NC(c2ccccc2)N1c1ccc(O)cc1 (centres undefined),13,9%,13,1.6,i,1.1
Cc1nnc(SCCn2c(N3CC(C)CC(C)C3)nc3c2c(=O)[nH]c(=O)n3C)s1 (centres undefined),2,2%,3,1.1,i,1
Cc1cc(OCC(=O)Nn2cnnc2)ccc1Br,1,4%,10,1,i,1
CN(C)C=Nc1ncc2c3ccccc3n(Cc3ccccc3)c2c1C#N,5,3%,0,3*,.,1.1
O=C(Nc1cccc(-c2nc3cccnc3s2)c1)c1ccco1,0,6%,17,1.2,i,1
CCOCC(=O)Nc1c(C(=O)Nc2ccc(OC)cc2OC)oc2ccccc12,6,3%,11,2.4*,.,1
CCc1nnc(NC(=O)C2CCCN2S(=O)(=O)c2ccc(F)cc2)s1 (centres undefined),0,4%,13,1.1,i,0.98
CC(CCc1ccccc1)NC(=O)C1CCN(S(=O)(=O)c2cnc[nH]2)CC1 (centres undefined),1,3%,16,1,i,0.99
COc1ccc(CN2CCN(C(=O)CN3C(=O)C4C5C=CC(C5)C4C3=O)CC2)c(OC)c1OC (centres undefined),7,9%,19,1.1,i,0.98
CC1CCCN(c2nc3c(c(=O)[nH]c(=O)n3C)n2CCSc2ncccn2)C1 (centres undefined),6,7%,11,1,i,1.1
O=c1[nH]c(=O)n(Cc2ccccc2)c2nc(-c3ccco3)cc(C(F)(F)F)c12,1,5%,9,4.9*,.,1.1
O=C(O)COc1ccc2c(c1)OCCO2,8,7%,8,1,i,1
COC(=O)c1[nH]c2ccc(C)cc2c1NC(=O)CN1CCN(c2ccccc2)CC1,10,9%,17,2.1*,i,1.1
COc1ccc(N(CC(=O)NCc2ccco2)S(=O)(=O)c2ccc(OC)c(OC)c2)cc1,0,0%,0,1.1,i,1.1
COc1ccc2cc3cc(C(=O)NCC4COc5ccccc5O4)oc3nc2c1 (centres undefined),0,5%,10,5*,.,1
COc1ccc(CNC(=O)CCCCCn2c(SCC#N)nc3cc4c(cc3c2=O)OCO4)cc1,1,5%,15,1.1,i,1
CCCCn1c(NC(=O)c2ccccc2Cl)c(C#N)c2nc3ccccc3nc21,9,5%,0,4*,.,1.1
Cc1cc(NC(=O)C2CCN(S(=O)(=O)c3cnc[nH]3)CC2)ccc1Br,8,8%,16,1.1,i,0.98
CCOC(=O)N1CCN(S(=O)(=O)c2ccc(C(=O)Nc3nc4c(s3)CC(C)CC4)cc2)CC1 (centres undefined),13,14%,15,4.6*,.,1.1
N#Cc1c(-c2cccs2)cc(-c2ccccn2)nc1N,6,10%,13,3.8*,.,1

# Bioassay records deposited in PubChem by SRMLSC.
